Measured values as given in PubChem BioAssay AID1117361 (Southern Research Institute, 2015).
Screen size: about 3,600 compounds; about 900 (25%) were called active. How the calls were made is not given here. Only a sample is shown. Potency and affinity values are given separately.

Biological target: Protein Tat (Human immunodeficiency virus type 1 group M subtype B (isolate HXB2)) (UniProt P04608)
Assay: HIV-1 Tat–TAR interaction blockers – biochemical, fluorescence polarization, FAM-labeled TAR RNA, counter-screen for Vif-APOBEC3G degradation inhibitor project, dose response (AID 1117361)
Details: Tat-TAR RNA binding; series mostly up to 100 µM; inhibition: at the top concentration

| SMILES | outcome | inhibition |
| --- | --- | --- |
| Cc1nc(C)c(C(=O)OCC(=O)Nc2ccc(C)c(C)c2)s1 | inactive |  |
| O=C(N/N=C/C1CC=CCC1)c1ccccc1O (stereo not given) | inactive |  |
| CCc1cccc(CC)c1-n1c(SCC(=O)N2CCCc3ccccc32)nc(O)cc1=O | inactive |  |
| O=C(Cn1ncc2c(=O)oc3ccccc3c21)N1CCCc2ccccc21 | inactive |  |
| O=C(Cn1cc2c(n1)CCCC2)N1CCCc2ccccc21 |  | 6.76% (inactive) |
| Cc1onc(-c2ccccc2)c1C(=O)N1CCCc2ccccc21 | inactive |  |
| Cc1nnc(SCC(=O)NCc2cccs2)[nH]c1=O |  | 4.05% (inactive) |
| COc1ccc(C(CNCC(=O)Nc2ccccc2F)N(C)C)cc1 (stereo not given) | inactive |  |
| O=[N+]([O-])/C(C(Cl)=C(Cl)Cl)=C(/NC1CC1)Sc1ccccc1 |  | 0.82% (inactive) |
| O=C1CCCN1c1ccc(S(=O)(=O)N2CCC(c3ccccc3)CC2)cc1 |  | 0.68% (inactive) |
| N#C/C(=C/c1cc(Br)cs1)C(=O)NCC1CCCO1 (stereo not given) |  | 2.03% (inactive) |
| O=C(COc1ccc(Cl)cc1)N1CCN(S(=O)(=O)c2ccc(Cl)cc2)CC1 |  | 11.5% (inactive) |
| Cc1ccc(Cl)cc1N1CCN(C(=O)Cc2cn(C)c3ccccc23)CC1 |  | 4.05% (inactive) |
| CC(C)Cn1nc(NC(=O)C(C)(C)C)c2cc3ccccc3nc21 |  | 22.3% (inactive) |
| Cc1ccc(C(=O)NNS(=O)(=O)c2ccc(F)cc2)cc1 |  | 1.67% (inactive) |
| O=C(CN1CCN(c2ccccc2O)CC1)Nc1ccc2c(c1)CCC2 |  | 1.36% (inactive) |
| O=[N+]([O-])c1ccc(NCCCNS(=O)(=O)c2ccc(Cl)cc2)c(Cl)c1 |  | 3.38% (inactive) |
| COc1cc([N+](=O)[O-])c(N2CCOCC2)c([N+](=O)[O-])c1OC | inactive |  |
| O=S(=O)(NCC1CCCO1)c1cc(Br)c(Br)s1 (stereo not given) | inactive |  |
| CCCOC(=O)/C(C(N)=NCc1ccccc1)=C(\O)OCCC |  | 9.02% (inactive) |
| O=C1CCCC2=C1C(c1cccs1)n1ncnc1N2 (stereo not given) |  | 9.46% (inactive) |
| Cc1cc(C)n2nc(SCC(=O)Nc3ccc(F)cc3)nc2n1 |  | 6.08% (inactive) |
| Cc1nnc(NCCc2ccccc2)n(N)c1=O |  | 3.38% (inactive) |
| O=C(NCC(c1ccco1)N1CCCC1)c1cccc(S(=O)(=O)N2CCCCC2)c1 (stereo not given) |  | 11% (inactive) |

| SMILES | outcome | inhibition |
| --- | --- | --- |
| O=C(CCOc1ccccc1)NCC(c1ccco1)N1CCCCC1 (stereo not given) |  | 8.87% (inactive) |
| Nc1nc(Nc2ccccc2)sc1C(=O)c1ccccc1 |  | 9.07% (inactive) |
| COCCN(Cc1cc2ccccc2[nH]c1=O)C(=O)c1ccccc1OC |  | 4.77% (inactive) |
| CCc1ccc2c(c1)cc(C)c1nnc(SCC(=O)Nc3cc(OC)c(OC)cc3C(=O)O)n12 | inactive |  |
| C=CCOc1ccc(Br)cc1/C=N/O |  | 11.5% (inactive) |
| Cc1cccc(C)c1NC(=O)CS(=O)CC(=O)NC1CCN(Cc2ccccc2)CC1 (stereo not given) | inactive [at 50 µM] |  |
| CCOC(=O)CC(=O)CSc1ncc(C(=O)OCC)c(N)n1 | inactive |  |
| CCOC(=O)c1ccc(-n2ncc(C(=O)OCC)c2N)cc1 | inactive |  |
| COc1ccc2cc(C3(C)NC(=O)N(CC(=O)Nc4c(C)n(C)n(-c5ccccc5)c4=O)C3=O)ccc2c1 (stereo not given) |  | 11.6% (inactive) |
| O=S(=O)(/C=C/c1ccccc1)N1CCN(c2ccc(F)cc2)CC1 |  | 4.09% (inactive) |
| CC(=O)Nc1cccc(C(=O)NC(C)c2ccc(S(N)(=O)=O)cc2)c1 (stereo not given) |  | 13.5% (inactive) |
| CCCN(CCC)CCCNc1ccc2nnc(-c3ccc(F)cc3)n2n1 |  | 25% (inactive) |
| CCOC(=O)C1CCN(C(=O)C2CCN(S(=O)(=O)c3cc(Cl)ccc3Cl)CC2)CC1 |  | 2.03% (inactive) |
| CCOC(=O)C1CCN(C(=O)c2ccc(OC)cc2OC)CC1 | inactive |  |
| CCC1SC2=NC(C)=C(C(=O)OC)C(c3ccc(C(=O)OC)cc3)N2C1=O (stereo not given) |  | 2.05% (inactive) |
| CCOC(=O)c1ccc(N2C(=O)c3n[nH]c(C)c3C2c2ccc(OC)cc2OC)cc1 (stereo not given) | inactive |  |
| CC1=NN(C(=O)c2csc(C)c2)C(O)(C(F)(F)F)C1 (stereo not given) | inactive |  |
| CCCC(=O)Nc1cccc(-c2nc3ccccc3o2)c1 |  | 4.73% (inactive) |
| Brc1ccccc1Cn1c(-c2cncs2)nc2ccccc21 | inactive |  |
| O=C(CNS(=O)(=O)c1ccc2ccccc2c1)Nc1ccc(F)c(F)c1F |  | 21.4% (inactive) |
| COc1cccc(CN2CCNC(=O)C2CC(=O)NCCn2nc(C)cc2C)c1OC (stereo not given) |  | 27.2% (inactive) |
| CC(C)(C)CN1CCNC(=O)C1CC(=O)NCCc1ccccc1C(F)(F)F (stereo not given) | inactive |  |
| O=C(CSc1ccccc1)N1CCN(c2ccccc2)CC1 |  | 2.05% (inactive) |
| Cc1nc2nc(C)c(CCC(=O)N3CCN(c4ccccc4)CC3)c(C)n2n1 |  | 16.4% (inactive) |

| SMILES | outcome | inhibition |
| --- | --- | --- |
| C(=N\Nc1nncn1/N=C/c1ccco1)/c1ccco1 | inactive |  |
| Cc1nc2scc(-c3ccccc3)c2c(=O)n1/N=C/c1ccco1 |  | 0.68% (inactive) |
| COc1cccc(/C=N/n2c(-c3cc(C)[nH]n3)n[nH]c2=S)c1 | inactive |  |
| Cn1ccnc1SCC(=O)c1ccc(Br)cc1 | inactive |  |
| CCO[C@H]1OC(C(=O)NCc2ccccc2)=C[C@@H](c2coc3ccccc3c2=O)[C@@H]1CCCO | inactive |  |
| C/C(N)=C(/C#N)C(=O)COC(=O)CCSc1ccccc1 |  | 4.05% (inactive) |
| CCN(CC)Cc1cc(Nc2c3ccccc3nc3c4ccccc4n(C)c23)cc(CN(CC)CC)c1O | inactive |  |
| Clc1ccc(-n2ncc3c(NCc4ccccn4)ncnc32)cc1 | inactive |  |
| COc1ccccc1C(C#N)N1N=C(C)CC1(C)C (stereo not given) | inactive |  |
| CSc1nc2ccc3nc(NC(=O)c4ccccc4)sc3c2s1 |  | 8.11% (inactive) |
| CCOc1ccc(C(=O)NC(=S)Nc2ccc(N3CCC(C)CC3)cc2)cc1[N+](=O)[O-] |  | 10.7% (inactive) |
| CCCCN(C(=O)c1ccccc1OCc1ccc(F)cc1)c1c(N)n(CC(C)C)c(=O)[nH]c1=O |  | 5.68% (inactive) |
| CC(C)c1ccc(SCc2noc(C(=O)NCC3CCCO3)c2C(=O)O)cc1 (stereo not given) | inactive |  |
| CCN1C(=O)/C(=C/N2CC(C)CC(C)C2)SC1=S (stereo not given) | inactive |  |
| Cc1ccccc1N1C(=O)C2ON(c3ccccc3)C(c3cccnc3)C2C1=O (stereo not given) |  | 26.6% (inactive) |
| CC1=CCC(/C=N\Nc2nnc3c(n2)[nH]c2ccccc23)CC1 (stereo not given) |  | 10.9% (inactive) |
| CCOC(=O)c1nc2sc(C)c(C)c2c(=O)[nH]1 | inactive |  |
| CCN1C(=O)c2ccccc2S(=O)c2ccc(C(=O)N3CCCC3)cc21 (stereo not given) | inactive |  |
| Cc1cccc(N2CCN(CC(=O)NCC3CCCCC3)CC2)c1C | inactive |  |
| Nc1nc(-c2ccc(F)cc2)cc(C(F)(F)F)n1 |  | 4.05% (inactive) |
| O=C(CN1C(=O)c2ccccc2C1=O)OC(C(=O)c1ccc(Cl)cc1)c1ccccc1 (stereo not given) |  | 1.36% (inactive) |
| COc1ccc(NC(=O)c2ccccc2NC(=O)CSc2ccc(Cl)cc2)cc1 |  | 13.5% (inactive) |
